Here are results for 4 molecules from publication PMC11062922 (Nature Chemical Biology, 2023).

Like-named read-outs stand apart in the source and are kept apart here.

Common to all, as to set-up: species or system human, MV4-11 + K-562 + COLO205 + SK-N-BE2 + OVCAR-8
The subject of one assay is AKT1. The conditions noted are these: read-out: apparent Kd, n = 1.
For another assay, the system named is AKT2. To be noted: read-out: apparent Kd, n = 1.
The next assay deals with MAP2K1. To be noted: read-out: apparent Kd; compound concentrations: 100 nM and 1000 nM (sheet 'Samples'), CATDS: 9.8973729248026707E-2; n = 1.
A further assay relates to MAP2K2. To be noted: read-out: apparent Kd; compound concentrations: 100 nM and 1000 nM (sheet 'Samples'), CATDS: 0.112091584059978; n = 1.
For a further assay, the system named is NCL. To be noted: read-out: apparent Kd; compound concentrations: 100 nM and 1000 nM (sheet 'Samples'), CATDS: 0.116162101404393; n = 1.
For a further assay, the system named is PIK3C3. The conditions noted are these: read-out: apparent Kd; compound concentrations: 100 nM and 1000 nM (sheet 'Samples'), CATDS: 0.115592517664726; n = 1.
The test system of a further assay is PIK3CB. The conditions noted are these: read-out: apparent Kd; compound concentrations: 100 nM and 1000 nM (sheet 'Samples'), CATDS: 0.13740958062808101; n = 1.
The test system of a further assay is PYGL. The conditions noted are these: read-out: apparent Kd; compound concentrations: 100 nM and 1000 nM (sheet 'Samples'), CATDS: 9.7642966529981307E-2; n = 1.
The next assay deals with TAOK3. To be noted: read-out: apparent Kd; compound concentrations: 100 nM and 1000 nM (sheet 'Samples'), CATDS: 0.106339903242866; n = 1.
For another assay, the system named is ATM. The conditions noted are these: read-out: apparent Kd; compound concentrations:100 nM and 1000 nM (sheet 'Samples'); n = 1.
The next assay has as its system CIT. To be noted: read-out: apparent Kd; compound concentrations:100 nM and 1000 nM (sheet 'Samples'); n = 1.
A further assay has as its system ERBB3. The conditions noted are these: read-out: apparent Kd; compound concentrations:100 nM and 1000 nM (sheet 'Samples'); n = 1.
A further assay deals with GSK3A. To be noted: read-out: apparent Kd; compound concentrations:100 nM and 1000 nM (sheet 'Samples'); n = 1.
The next assay relates to GSK3B. To be noted: read-out: apparent Kd; compound concentrations:100 nM and 1000 nM (sheet 'Samples'); n = 1.
The subject of another assay is LATS1. The conditions noted are these: read-out: apparent Kd; compound concentrations:100 nM and 1000 nM (sheet 'Samples'); n = 1.
In a further assay the test system is MARK2. The conditions noted are these: read-out: apparent Kd; compound concentrations:100 nM and 1000 nM (sheet 'Samples'); n = 1.
For a further assay, the system named is MARK3. The conditions noted are these: read-out: apparent Kd; compound concentrations:100 nM and 1000 nM (sheet 'Samples'); n = 1.
A further assay has as its system MARK4. To be noted: read-out: apparent Kd; compound concentrations:100 nM and 1000 nM (sheet 'Samples'); n = 1.
Another assay relates to PAK4. To be noted: read-out: apparent Kd; compound concentrations:100 nM and 1000 nM (sheet 'Samples'); n = 1.
Another assay has as its system PAK6. To be noted: read-out: apparent Kd; compound concentrations:100 nM and 1000 nM (sheet 'Samples'); n = 1.
The subject of a further assay is PKN1. To be noted: read-out: apparent Kd; compound concentrations:100 nM and 1000 nM (sheet 'Samples'); n = 1.
In the next assay the test system is PKN3. The conditions noted are these: read-out: apparent Kd; compound concentrations:100 nM and 1000 nM (sheet 'Samples'); n = 1.
For another assay, the system named is PRKACA. To be noted: read-out: apparent Kd; compound concentrations:100 nM and 1000 nM (sheet 'Samples'); n = 1.
The subject of the next assay is PRKACB. The conditions noted are these: read-out: apparent Kd; compound concentrations:100 nM and 1000 nM (sheet 'Samples'); n = 1.
The test system of a further assay is PRKCD. The conditions noted are these: read-out: apparent Kd; compound concentrations:100 nM and 1000 nM (sheet 'Samples'); n = 1.
The test system of the next assay is PRKCQ. The conditions noted are these: read-out: apparent Kd; compound concentrations:100 nM and 1000 nM (sheet 'Samples'); n = 1.
The next assay deals with PRKG1. To be noted: read-out: apparent Kd; compound concentrations:100 nM and 1000 nM (sheet 'Samples'); n = 1.
The next assay concerns PRKX. To be noted: read-out: apparent Kd; compound concentrations:100 nM and 1000 nM (sheet 'Samples'); n = 1.
A further assay has as its system TTN. The conditions noted are these: read-out: apparent Kd; compound concentrations:100 nM and 1000 nM (sheet 'Samples'); n = 1.
For another assay, the system named is ADRBK1. To be noted: read-out: apparent Kd; compound concentrations: 100 nM and 1000 nM (sheet 'Samples'), CATDS: 0.136000830332002; n = 1.
The subject of the next assay is FLT4. To be noted: read-out: apparent Kd; compound concentrations: 100 nM and 1000 nM (sheet 'Samples'), CATDS: 0.144028041300378; n = 1.
For the next assay, the system named is MAP4K5. The conditions noted are these: read-out: apparent Kd; compound concentrations: 100 nM and 1000 nM (sheet 'Samples'), CATDS: 0.15363433252833; n = 1.
The next assay concerns PLK1. To be noted: read-out: apparent Kd; compound concentrations: 100 nM and 1000 nM (sheet 'Samples'), CATDS: 0.58980024549807997; n = 1.
A further assay concerns SLK. To be noted: read-out: apparent Kd; compound concentrations: 100 nM and 1000 nM (sheet 'Samples'), CATDS: 0.13817903386438299; n = 1.
A further assay concerns STK10. To be noted: read-out: apparent Kd; compound concentrations: 100 nM and 1000 nM (sheet 'Samples'), CATDS: 0.15967879525120501; n = 1.
Where [1] appears, read: compound concentrations:100 nM and 1000 nM (sheet 'Samples').

For the molecule `Cc1nc(Nc2cnn(C3CCNCC3)c2)nc2c1N(C)C(=O)c1cc3ccccc3cc1N2C` [HTH-01-015], the potency estimated from few doses is 1.31 µM in the assay on AKT1 (compound concentrations: 100 nM and 1000 nM (sheet 'Samples'), CATDS: 0.123501580073808); 1.87 µM in the assay with AKT2 (compound concentrations: 100 nM and 1000 nM (sheet 'Samples'), CATDS: 0.10314044451286999); 2.06 µM in the assay on MAP2K1; 1.58 µM in the assay with MAP2K2; 1.47 µM with NCL; 1.48 µM with PIK3C3. The results for the potency estimated from few doses in the assay on PIK3CB, in the assay on PYGL and with TAOK3 were 1.08 µM, 2.12 µM and 1.76 µM, respectively.
Regarding `Cn1cc(C2=C(c3cn(-c4ccccc4)c4ccccc34)C(=O)NC2=O)c2ccccc21` [RO0318564-000], the potency estimated from few doses in the assay with AKT1 (compound concentrations: 100 nM and 1000 nM (sheet 'Samples'), CATDS: 1) was 2.08 µM.
Consider `CCn1c(-c2nonc2N)nc2c(C#CC(C)(C)O)ncc(OC[C@@H]3CCCN3)c21.O=C(O)C(F)(F)F` [GSK614526A], for which the potency estimated from few doses in the assay on AKT1 (setting [1]) is 1.09 µM; in the assay on AKT2 (setting [1]), 0.934 µM; in the assay on ATM, 0.303 µM; in the assay with CIT, 0.983 µM; in the assay on ERBB3 it was 1.81 µM; in the assay with GSK3A, 0.365 µM. Further, the potency estimated from few doses in the assay on GSK3B was 0.44 µM; in the assay on LATS1, 0.634 µM; in the assay on MARK2, 0.762 µM; in the assay with MARK3, 0.607 µM; in the assay on MARK4, 1.04 µM; in the assay with PAK4, 0.0667 µM. Further, the potency estimated from few doses with PAK6 was 0.821 µM; in the assay on PKN1, 0.215 µM; in the assay on PKN3, 0.15 µM; in the assay with PRKACA it was 0.144 µM; in the assay on PRKACB, 0.51 µM; with PRKCD it was 2.14 µM. Besides, the potency estimated from few doses is 1.17 µM in the assay with PRKCQ, 0.0699 µM with PRKG1, 0.00138 µM in the assay with PRKX and 0.544 µM with TTN.
Regarding `COc1cc2ncn(-c3cc(OCc4ccncc4Br)c(C(N)=O)s3)c2cc1OC` [GW854278X], the potency estimated from few doses was 2.2 µM in the assay on ADRBK1; 1.88 µM in the assay with FLT4; 1.59 µM in the assay with MAP4K5; 0.135 µM with PLK1; 2.1 µM in the assay on SLK; 1.45 µM in the assay with STK10.
